Compounds without any hit were thinned out: in the full panel of roughly 83,000, 20% have a hit.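 48-hour exposure, single concentration, 96-well plates; percent growth endpoint where 0 means no net growth. Active: below 10.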 Values without a mark were called inactive. Calls of active or inactive are those of the source.
Each compound was assayed on NCI/ADR-RES ovarian (assay: NCI-60 one-dose screen, 48 h (100 = growth as untreated, 0 = no growth, -100 = all killed)). Conditions: 10 µM unless noted.
O=S(=O)(Nc1cc(F)cc(Cl)c1)c1ccc(-c2cnc(C3CC3)o2)cc1 gave a growth of 21.9%. In the case of COC(=O)c1c(C)nc(C)c2c1C(=O)C(Br)=C(NCc1ccccc1)C2=O, the growth was 3.37% (active). COc1cc2c(c(OC)c1OC)CCC(c1cccc(C(=O)Nc3ccc(C#N)cc3)c1)O2 (configuration not stated) was tested, and the growth was 19%. O=C1c2ccccc2-c2c1c1c(=O)[nH]c3ccccc3c1n2Cc1ccccc1 gave a growth of 67.9%. Work on O=C1c2c(c3c4ccccc4[nH]c3c3ccc4ccccc4c23)C(=O)N1CCN1CCNCC1 yielded a growth of 25.9%. Work on CC(C)=CCCC(C)c1ccc(C)c2c1OCN(CCCCCO)C2 (configuration not stated) yielded a growth of 75.9%. COc1ccc(/C=N/NC(=O)c2ccc(-n3cc(-c4ccccc4)nn3)cc2)cc1OC showed a growth of 101%. For CCN(CC)S(=O)(=O)c1ccc(S(=O)(=O)N2CCC[C@@H](C(=O)N3CCN(c4nc(C(C)C)no4)CC3)C2)cc1, the growth was 58.9%. Cc1cc(N2CCN(CC(=O)Nc3ccc4c(ccn4C)c3)CC2)nc(N2CCCCCC2)n1 gave a growth of 91.5%. In the case of COc1ccc(Nc2ncc(Br)c(NCCCNC(=O)c3cccs3)n2)cc1, the growth was 46.5%. NC(=O)C(=O)c1ccccc1NC=O gave a growth of 89.6%. For N#Cc1ccc2c(c1)C(=O)c1c-2n(CCCN)c(=O)c2cc([N+](=O)[O-])ccc12, the growth was -36.3% (active). In the case of c1ccc(Cn2cc3c(c2)-c2oncc2CC3)cc1, the growth was 0.523% (active). O=C(CSC(=S)n1cnnc1)NC(=O)c1ccccc1 was tested, and the growth was 99.7%. O=C1/C(=C\c2ccc3nccnc3c2)SC(=S)N1CCc1ccc(O)cc1 gave a growth of 101%. Compound COc1c(B(O)O)cccc1-c1nc2c(F)cc3[nH]ncc3c2c2c1CCCC2 has a growth of 17.7%. With COc1c(B(O)O)cccc1-c1cc(C)c2c(ccc3[nH]ncc32)n1 the growth was 83.3%. With CSc1nnc(-c2cc3c([nH]c4ccccc43)c(-c3cccc(O)c3)n2)n1-c1ccccc1 the growth was 56.6%. With C=C1C(=O)O[C@H]2[C@H]1CC/C(Cn1cc(-c3ccccc3)nn1)=C\CC[C@@]1(C)O[C@@H]21 the growth was 43.6%. Compound C=C(CBr)[C@@H]1CC[C@]2(C(=O)O)CC[C@]3(C)[C@H](CC[C@@H]4[C@@]5(C)CCC(=O)C(C)(C)[C@@H]5CC[C@]43C)[C@@H]12 has a growth of 83.4%. Work on CCNCCNc1cc(C2CCCCC2)c(C#N)c2nc3ccccc3n12 yielded a growth of 35.5%. In the case of COc1cc2c(c(OC)c1OC)CCC(c1cccc(C(=O)Nc3cccc(Cl)c3)c1)O2 (configuration not stated), the growth was 83.8%. Work on CCCCCCCC[C@@H]1N[C@@H](C(=O)OC)Cc2c1[nH]c1ccccc21 yielded a growth of 86.5%. CC(=O)Oc1ccc(/C(=C(\C)c2ccc(Cl)cc2)c2ccc(OCCN3CCCCC3)cc2)cc1 showed a growth of 50%. Compound COc1ccc2cc1Oc1ccc(cc1)C[C@H]1c3c(cc4c(c3Oc3cc5c(cc3OC)CCN(C)[C@@H]5C2)OCO4)CCN1C has a growth of 76.2%. With CC(=O)c1c(C)nc2ccccc2c1/C=C/c1ccc(F)cc1 the growth was 67.6%. In the case of CN(/C(N)=N/N=C/c1c2ccccc2cc2ccccc12)C1CCCCC1, the growth was 45%. CCOC(=O)n1ccn(C)c1=S was tested, and the growth was 107%. Cc1cn(-c2cc(NC(=O)c3cncc(C#Cc4cnc(N)c5ncccc45)c3)cc(C(F)(F)F)c2)cn1 was tested, and the growth was 86.9%. Compound O=C(Cn1cc(CSc2nc3ccccc3o2)nn1)Nc1ccc(F)cc1F has a growth of 101%. In the case of Cc1c2cnccc2c(C)c2c1c1cc(C#N)ccc1n2C, the growth was -9.81% (active). For CNC(=O)c1ccccc1Oc1nc(Nc2cc(OC)c(OC)c(OC)c2)ncc1Br, the growth was 66.8%.

These compounds were tested on T-47D breast in the same assay as above. Conditions: 10 µM unless noted.
Work on COCCOc1cc2ncnc(N3CCN(c4ncc(S(=O)(=O)N5CCCCC5)cn4)CC3)c2cc1OCCOC yielded a growth of 87%. COC(=O)[C@]1(C)CCC[C@]2(C)[C@H]3C[C@H]4C(C(C)C)=C[C@]3(CC[C@H]21)[C@@H]1C(=O)CC[C@H](OCCC#N)[C@@H]14 showed a growth of 66.4%. For O=C(O)CCN1C(=O)/C(=C/C(Cl)=C/c2ccccc2)SC1=S, the growth was 28.8%. With O=C(/C=C/c1cccc(Cl)c1)c1ccc(Nc2nc(Nc3ccc(F)cc3)nc(Nc3ccc(Cl)cc3)n2)cc1 the growth was 113%. In the case of CC(C)(Sc1cc(C(C)(C)C)c(O)c(C(C)(C)C)c1)Sc1cc(C(C)(C)C)c(OC(=O)CCCC(=O)O)c(C(C)(C)C)c1, the growth was 36.6%. Fc1cc2c(cc1Cl)N(c1ncnc3ccc(-c4ccc5n[nH]nc5c4)cc13)CC2 gave a growth of 65.5%. CCSC(SCC)c1ccc(Cl)cc1 gave a growth of 101%. For O=C(Nc1nc2ccc(C(=O)N3CCN(/C=C/c4ccccc4)CC3)cc2s1)c1ccc(NCCc2ccccc2)c([N+](=O)[O-])c1, the growth was 43.2%. Work on O=S(=O)(Nc1cc(F)cc(Cl)c1)c1ccc(-c2cnc(C3CC3)o2)cc1 yielded a growth of 31.7%. With COC(=O)c1c(C)nc(C)c2c1C(=O)C(Br)=C(NCc1ccccc1)C2=O the growth was 13.7%. For COc1cc2c(c(OC)c1OC)CCC(c1cccc(C(=O)Nc3ccc(C#N)cc3)c1)O2 (configuration not stated), the growth was 3.61% (active). O=C1c2ccccc2-c2c1c1c(=O)[nH]c3ccccc3c1n2Cc1ccccc1 gave a growth of 62.6%. O=C1c2c(c3c4ccccc4[nH]c3c3ccc4ccccc4c23)C(=O)N1CCN1CCNCC1 gave a growth of 55.8%. Work on CC(C)=CCCC(C)c1ccc(C)c2c1OCN(CCCCCO)C2 (configuration not stated) yielded a growth of 88.1%. COc1ccc(/C=N/NC(=O)c2ccc(-n3cc(-c4ccccc4)nn3)cc2)cc1OC gave a growth of 98.3%. Work on CCN(CC)S(=O)(=O)c1ccc(S(=O)(=O)N2CCC[C@@H](C(=O)N3CCN(c4nc(C(C)C)no4)CC3)C2)cc1 yielded a growth of 43.1%. Cc1cc(N2CCN(CC(=O)Nc3ccc4c(ccn4C)c3)CC2)nc(N2CCCCCC2)n1 showed a growth of 65.4%. COc1ccc(Nc2ncc(Br)c(NCCCNC(=O)c3cccs3)n2)cc1 was tested, and the growth was 46.2%. NC(=O)C(=O)c1ccccc1NC=O showed a growth of 106%. In the case of N#Cc1ccc2c(c1)C(=O)c1c-2n(CCCN)c(=O)c2cc([N+](=O)[O-])ccc12, the growth was -78.6% (active). For c1ccc(Cn2cc3c(c2)-c2oncc2CC3)cc1, the growth was 42.1%. Compound O=C(CSC(=S)n1cnnc1)NC(=O)c1ccccc1 has a growth of 100%. With O=C1/C(=C\c2ccc3nccnc3c2)SC(=S)N1CCc1ccc(O)cc1 the growth was 50.4%. COc1c(B(O)O)cccc1-c1nc2c(F)cc3[nH]ncc3c2c2c1CCCC2 was tested, and the growth was 8.61% (active). COc1c(B(O)O)cccc1-c1cc(C)c2c(ccc3[nH]ncc32)n1 was tested, and the growth was 84.1%. Work on CSc1nnc(-c2cc3c([nH]c4ccccc43)c(-c3cccc(O)c3)n2)n1-c1ccccc1 yielded a growth of 44.9%. With C=C1C(=O)O[C@H]2[C@H]1CC/C(Cn1cc(-c3ccccc3)nn1)=C\CC[C@@]1(C)O[C@@H]21 the growth was -38% (active). C=C(CBr)[C@@H]1CC[C@]2(C(=O)O)CC[C@]3(C)[C@H](CC[C@@H]4[C@@]5(C)CCC(=O)C(C)(C)[C@@H]5CC[C@]43C)[C@@H]12 was tested, and the growth was 67.9%. CCNCCNc1cc(C2CCCCC2)c(C#N)c2nc3ccccc3n12 was tested, and the growth was -19.4% (active). COc1cc2c(c(OC)c1OC)CCC(c1cccc(C(=O)Nc3cccc(Cl)c3)c1)O2 (configuration not stated) was tested, and the growth was 36.7%. In the case of CCCCCCCC[C@@H]1N[C@@H](C(=O)OC)Cc2c1[nH]c1ccccc21, the growth was 92.7%. CC(=O)Oc1ccc(/C(=C(\C)c2ccc(Cl)cc2)c2ccc(OCCN3CCCCC3)cc2)cc1 showed a growth of 29.8%. COc1ccc2cc1Oc1ccc(cc1)C[C@H]1c3c(cc4c(c3Oc3cc5c(cc3OC)CCN(C)[C@@H]5C2)OCO4)CCN1C gave a growth of 115%. Compound CC(=O)c1c(C)nc2ccccc2c1/C=C/c1ccc(F)cc1 has a growth of 53.8%. CN(/C(N)=N/N=C/c1c2ccccc2cc2ccccc12)C1CCCCC1 was tested, and the growth was 30.8%. In the case of CCOC(=O)n1ccn(C)c1=S, the growth was -28.3% (active). Work on Cc1cn(-c2cc(NC(=O)c3cncc(C#Cc4cnc(N)c5ncccc45)c3)cc(C(F)(F)F)c2)cn1 yielded a growth of 83.6%. O=C(Cn1cc(CSc2nc3ccccc3o2)nn1)Nc1ccc(F)cc1F was tested, and the growth was 116%. For Cc1c2cnccc2c(C)c2c1c1cc(C#N)ccc1n2C, the growth was -1.04% (active). For CNC(=O)c1ccccc1Oc1nc(Nc2cc(OC)c(OC)c(OC)c2)ncc1Br, the growth was 62.2%.
